DT40 TDP1 CPT – qHTS for Inhibitors of human tyrosyl-DNA phosphodiesterase 1 (TDP1): qHTS in cells in presence of CPT; Potency, µM (highest dose often 46.2 µM), most hits filed as inhibitors; 420,000 compounds, 12% hits; chicken DT40 Tdp1-/-;hTDP1 cells + 20 nM CPT, ATP luminescence, 48 h; further: nearly all actives have a fitted effect of over 55% in size
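Cell growth measured by CellTiter-Glo luminescence after a minimum 48 h, 37 C compound exposure with 20 nM CPT in Tdp1-knockout DT40 cells stably expressing hTDP1, seeded 400/well; qHTS titration format.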
Six1-Eya2 blk – qHTS Assay for Inhibitors of the Six1/Eya2 Interaction | Homeobox protein SIX1 (Homo sapiens) + Protein phosphatase EYA2 (Homo sapiens), … | AlphaScreen GST-Six1/His-Eya2 binding, biochemical; hits give low values | activity change, % (no concentration beside the values) | 360,000 compounds, 0.56% hits; in the data active means activity change below about -65%; inconclusive means mostly about -30% to -63%
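Six1/Eya2 binding was read as AlphaScreen signal after compounds were pinned into GST-Six1 plus His-tagged Eya2 (5X stock 250/500 nM) in pH 8.0 Tris/NaCl/TCEP buffer, beads added, then incubated 1 h, 37 C, dark.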
TDP1 block – qHTS Assay for Inhibitors of Tyrosyl-DNA Phosphodiesterase (TDP1); Tyrosyl-DNA phosphodiesterase 1 (Homo sapiens), Q9NUW8; recombinant TDP1, AlphaScreen DNA substrate cleavage; Potency, µM (doses to about 130 µM), actives largely listed as inhibitors; 350,000 compounds, 0.28% hits; further: nearly all actives have a fitted effect of over 40% in size
Target sequence (Q9NUW8 whole entry, looked up): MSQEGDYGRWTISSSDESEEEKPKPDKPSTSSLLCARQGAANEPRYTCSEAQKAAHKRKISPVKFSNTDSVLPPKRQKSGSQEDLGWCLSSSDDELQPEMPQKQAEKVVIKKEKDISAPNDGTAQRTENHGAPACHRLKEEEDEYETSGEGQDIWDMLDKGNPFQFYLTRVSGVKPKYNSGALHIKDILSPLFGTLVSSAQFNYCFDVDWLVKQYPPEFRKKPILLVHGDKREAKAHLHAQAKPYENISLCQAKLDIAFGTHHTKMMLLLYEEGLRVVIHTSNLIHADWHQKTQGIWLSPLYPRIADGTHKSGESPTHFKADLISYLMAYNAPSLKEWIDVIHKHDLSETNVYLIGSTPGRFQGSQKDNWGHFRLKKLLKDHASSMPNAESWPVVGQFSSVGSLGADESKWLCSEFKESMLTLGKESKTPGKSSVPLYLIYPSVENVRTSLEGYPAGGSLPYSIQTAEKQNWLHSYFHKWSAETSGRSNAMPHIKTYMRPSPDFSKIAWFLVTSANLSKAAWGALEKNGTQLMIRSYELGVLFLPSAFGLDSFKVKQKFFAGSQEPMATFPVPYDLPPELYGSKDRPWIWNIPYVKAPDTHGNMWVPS
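AlphaScreen read-out: signal falls as enzyme removes the 3' tyrosine-FITC from a 5'-biotinylated DNA oligo (15 nM, 5 min, RT). Enzyme was E. coli-made recombinant Tdp1 at 1 nM, exposed to compound for 15 min beforehand; beads 10 ug/ml, 10 min.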
DT40 TDP1 no CPT – qHTS for Inhibitors of human tyrosyl-DNA phosphodiesterase 1 (TDP1): qHTS in cells in absence of CPT | DT40 Tdp1-/- hTDP1 cells, no CPT, ATP luminescence, 48 h | Potency, µM (titrated, usually from 46.2 µM), most hits filed as inhibitors | 420,000 compounds, 15% hits | AID 686978, 2013; further: nearly all actives have a fitted effect of over 55% in size
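Seeded 400 DT40-hTDP1 cells/well (vehicle DMSO, no 20 nM CPT); pinned compounds; ≥48 hr at 37 °C; CellTiter-Glo luminescence as viability measure.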
IL1B secr inh – qHTS for Inhibitors of Inflammasome Signaling: IL-1-beta AlphaLISA Primary Screen; THP-1 LPS/ATP IL-1B secretion, AlphaLISA, 16 h; hits give low values; activity change, % at 57.5 µM; 360,000 compounds, 4.7% hits; AID 743279, 2014; in the data active means activity change below about -50%; inconclusive means mostly about -30% to -49%
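Secreted IL-1B measured by AlphaLISA bead assay after 16 h compound exposure of THP-1 cells; compounds (final up to 57.5 uM) added 1 h before LPS (250 ng/mL) and ATP (1.25 mM) stimulation; lower signal means less secretion.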
CtBP-E1A blk – qHTS Assay for Inhibitors of the CtBP/E1A Interaction; AID 651724, 2012; activity change, % (concentration not given with the values); CtBP / adenovirus E1A interaction (AlphaScreen); 340,000 compounds, 0.49% hits; AlphaScreen GST-E1A/His-CtBP binding, 1536-well; hits give low values; in the data active means activity change below about -65%; inconclusive means mostly about -30% to -63%
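Homogeneous bead-based format: GST-tagged E1A captured on glutathione donor beads, His-tagged CtBP on nickel acceptor beads; compounds precede bead addition by 2 h at 37 °C.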
Hits are given with their value; . = inactive; ? = inconclusive; / = no result shown. In the library only some 18% were active in any assay of this set; here they are far more common. Unless noted, the call rests on the fitted dose curve; in most records, active means well fitted curve in the direction sought with a large enough effect; inconclusive means small, poorly fitted or top-dose-only effect, or another doubt; inactive means no such curve, though single readings can be large; an effect the other way counts as inactive or inconclusive.

SMILES	DT40 TDP1 CPT	Six1-Eya2 blk	TDP1 block	DT40 TDP1 no CPT	IL1B secr inh	CtBP-E1A blk
CC(C)Oc1ccc(C(=O)OC(C)C(=O)Nc2nc(-c3cccc([N+](=O)[O-])c3)cs2)cc1 (stereo not drawn)	16µM	.	.	26µM	.	/
CCOC(=O)[C@]12CCCC=C1N(Cc1ccco1)C(=O)[C@H](CC(=O)NCc1ccccc1)C2	.	.	/	.	.	.
CC(=O)c1ccc[nH]1	.	/	.	.	/	/
C=C1C(=O)O[C@@H]2[C@H]1CC[C@H](C)[C@]1(O)CCC(=O)[C@@]21C	23.1µM	.	/	?	-68.7	.
O=C(NCC(=O)N1CCCC1)c1ccccc1F	.	.	.	.	.	.
O=C(NCCc1ccccc1)c1ccc2c(c1)N(Cc1ccccc1F)C(=O)c1ccccc1S2=O (stereo not drawn)	?	/	.	?	/	/
c1ccc2c(c1)oc1c(Nc3ccc4c(c3)OCCO4)ncnc12	8.9µM	.	.	?	.	.
CCC(C)[C@@H](C(=O)N1CCNCC1)n1cc(CCCN=C(N)N)nn1 (stereo partly drawn)	.	.	.	.	.	.
COc1ccccc1CNC(=O)C(=O)NCC1OCCN1S(=O)(=O)c1ccccc1 (stereo not drawn)	.	.	.	.	.	.
Cn1nnnc1SCC(=O)NC1CCCCC1	.	.	.	.	.	.
COc1cccc(Cc2nc3ccccc3nc2SCC(=O)NCCc2ccccc2)c1	18µM	/	.	18µM	/	/
CCCNC(=S)NC1CC2CCCC(C1)N2Cc1ccc(F)cc1 (stereo not drawn)	?	.	.	18µM	.	/
C=CCn1c(SCC(=O)Nc2ccc3c(c2)OCCO3)nnc1-c1ccco1	.	.	.	?	.	.
Cc1noc(C)c1C(=O)Nc1ccc(F)c(F)c1	.	.	.	.	.	.
CSc1nc(C(C)C)ccc1CNC(=O)CC(C)c1ccccc1 (stereo not drawn)	.	.	/	23.1µM	.	.
Cc1ccc2nc(-c3ccc(Cl)cc3)c(Cc3ccccc3C(F)(F)F)n2c1	26µM	.	/	?	.	.
Cc1cc(=O)n2[nH]c(=O)c(N=Nc3ccccc3)c2[nH]1	.	.	.	?	.	.
CCCCCCCCCCCCCCCC[n+]1ccc(/C=N/O)cc1	1.6µM	.	.	1.6µM	-100	.
CC(=O)c1c(N2CCC(C(N)=O)CC2)nc(=S)n(-c2ccccc2)c1C	.	.	.	.	.	.
COc1ccc(C2=Nn3c(nc4sc(C(=O)Nc5cccc(C)c5)c(C)c4c3=O)SC2)cc1	?	/	.	?	/	/
COc1ccccc1CC(=O)NC1CCC(C)CC1 (stereo not drawn)	.	.	.	.	.	.
O=S1(=O)CC(N2CC=CC2)CN1Cc1ccccc1 (stereo not drawn)	?	.	/	?	.	.
CCC(C)NC(=S)N(Cc1cc2cc(C)ccc2n2nnnc12)CC(C)(C)NC(C)C (stereo not drawn)	16.4µM	.	.	16.4µM	.	.
CCCCOc1cccc(C(=O)N(Cc2ccc(Cl)cc2)C2CCS(=O)(=O)C2)c1 (stereo not drawn)	15µM	/	.	?	/	/
Cc1ccc(C)c(NC(=O)CCCn2c(C)c3cnn(-c4ccccc4)c(=O)c3c2C)c1	18.4µM	/	.	?	/	/
Cc1cccc(C)c1OCC(=O)Nc1ccc2c(c1)OCCO2	18µM	.	.	?	.	.
